About 83,000 compounds went through this panel and 20% of them were active in at least one assay; those are over-represented in the sample as a whole.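 Step 1: grow cells in 96-well plates. Step 2: add test compound at a single concentration. Step 3: incubate 48 h. Step 4: record percent growth.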 The source made the active and inactive calls. How the source made its calls: active means growth percent below 10; inactive means the rest.
System: HL-60(TB) leukemia
Assay: NCI-60 one-dose screen, 48 h (100 = growth as untreated, 0 = no growth, -100 = all killed)
Settings: 10 µM unless noted

Compound	growth
O=S(=O)(NCCNc1nccc(-c2c(-c3ccc(F)c(O)c3)nc3sccn23)n1)c1ccccc1	71% (inactive)
CC1CN(CCO)CC(C)O1 (stereo not given)	102% (inactive)
C#CCn1cnc2c(Nc3cccc(NC(=O)CCl)c3)ncnc21	7.89% (active)
COc1ccc(/C=N\Nc2nc(SCC(C)C)nc(-c3ccc(OC)cc3)c2C#N)cc1	35.8% (inactive)
OC1(c2ccc(Cl)c(C(F)(F)F)c2)CCN(CCCC(c2ccc(F)cc2)c2ccc(F)cc2)CC1	-49.6% (active)
Cc1cccc(C)c1NC(=O)Nc1ccccc1	104% (inactive)
CCCCCCCCCCCCC1CCC(=O)O1 (stereo not given)	88.1% (inactive)
CC(C)(C)OC(=O)N1CCC(O)[C@@H](O[Si](c2ccccc2)(c2ccccc2)C(C)(C)C)[C@H]1/C=C/c1ccccc1 (stereo not given in full)	55.9% (inactive)
C[C@@H]1CC[C@H]2[C@@H](C)C(O)O[C@@H]3O[C@]4(C)CC[C@@H]1[C@]32OO4 (stereo not given in full)	-24.4% (active)
c1ccc(-c2nc(N3CCNCC3)c3oc(-c4ccccc4)nc3n2)cc1	-46.5% (active)
O=C(CCl)NNc1nccc(Nc2ccc(S(=O)(=O)Nc3ccncc3)cc2)n1	36.5% (inactive)
O=C1/C(=C\c2c[nH]c3ccccc23)c2ccccc2N1c1c(Cl)cccc1Cl	-7.81% (active)
C[C@]12CC[C@H]3[C@@H](CCC4=CC(=O)CC[C@@]43C)[C@@H]1CC[C@@H]2c1csc(N)n1	0.82% (active)
COc1ccc2cc(-c3cc(OC)c(OC)c(OC)c3)c(=O)oc2c1	55.3% (inactive)
COc1ccc2cc1Oc1ccc(cc1)C[C@H]1c3c(cc4c(c3Oc3cc5c(cc3OC)CCN(C)[C@@H]5C2)OCO4)CCN1C	36.3% (inactive)
Nc1ccc([N+](=O)[O-])cc1N=C/C=C/c1ccccc1	9.14% (active)
N=C(N)c1ccc(-c2ccc(-c3ccccc3)s2)cc1F	-73.1% (active)
O=C1/C(=C\c2ccc(F)cc2)CN(C(=O)c2ccc([N+](=O)[O-])cc2)C/C1=C\c1ccc(F)cc1	65.1% (inactive)
O=C(CCCCCCCC(=O)N1CCCCC1)N1CCCCC1	94.5% (inactive)
Clc1ccc(C2=Nn3c(nnc3-c3cc(Cl)cc(Cl)c3Cl)SC2)cc1	-15% (active)

Compound	growth
COc1cc(NC(C)CCCNC(=O)CCC(=O)NCCCNCCCCCCCCNCCCNC(=O)CCC(=O)NCCCC(C)Nc2cc(OC)cc3cccnc23)c2ncccc2c1 (stereo not given)	56.5% (inactive)
O=C1CNCCN1	99.5% (inactive)
CC(C)OC(C(=O)O)c1ccccc1 (stereo not given)	129% (inactive)
COc1ccc(/C=C2\CCCC3=C2NC(C)=NC3c2ccc(OC)c(OC)c2)cc1OC (stereo not given)	-6.62% (active)
COc1ccc(C(=O)CCC(=O)O)cc1	98.6% (inactive)
Cc1cccc[n+]1C1c2ccccc2-c2ccccc21	92% (inactive)
N#Cc1c(-c2ccc(F)cc2)c(C#N)c2c(C#N)c(N)nn2c1N	99.7% (inactive)
CNc1ccc(Br)cc1-c1n[nH]c(=O)[nH]c1=O	104% (inactive)
Cc1cc(Nc2nc(-c3ccncc3)nc3ccccc23)n[nH]1	49.1% (inactive)
COc1cc(CCCO)c(OC)c(OC)c1OC	98.4% (inactive)
CCc1cccc2c1S/C(=C/c1ccc(Cl)cc1)C2=O	93.5% (inactive)
CN(Cc1cccc(C(F)(F)F)c1)C(=O)[C@@H](CC(=O)N1CCC(N2CCCCC2)CC1)N1C(=O)[C@@H](N2C(=O)OC[C@@H]2c2ccccc2)[C@H]1/C=C/c1ccccc1	70.1% (inactive)
COC(=O)C(C(=O)OC)C(Br)C(Br)C(Br)c1ccccc1 (stereo not given)	20.9% (inactive)
COc1ccc(-c2c(C)nn3c(NCCN4CCOCC4)cc(C)nc23)cc1OC	107% (inactive)
CCC(C)Nc1ccc(NC(C)CC)cc1 (stereo not given)	57.5% (inactive)
CCCCCCCCCCCCCCCCCCNC(=O)[C@H]1CSC(c2ccc(F)c(OC)c2)N1 (stereo not given in full)	-68% (active)
Cc1ccc(SCN2CCN(c3cccc(Cl)c3)CC2)cc1	111% (inactive)
Cc1ccc(NC(=S)/N=c2/n(-c3ccccc3)nc3n2CCN3C2=NCCN2)cc1	156% (inactive)
CCOC(=O)c1cnn(-c2ccc(S(N)(=O)=O)cc2)c1N	92.9% (inactive)
COc1ccc(NC(=O)c2sc3nc(C)c(C(=O)c4ccccc4)cc3c2N)cc1	78.8% (inactive)

— PubChem BioAssay (NCI)
